An excerpt weighted towards active compounds, which were near 7.3% of everything screened.
AmpC no deterg – blocks E. coli AmpC beta-lactamase in detergent-free assay; P00811; AmpC nitrocefin hydrolysis, absorbance 480 nm, 0.0001% Triton; Potency, µM (doses to about 57.1 µM), without a hit: at the highest dose activity change, negative = inhibition, hits mostly inhibitors; 0.52% of 330,000 active; AID 485341;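 note: potency is the fitted concentration of half-maximal effect; plate controls were no compound for no effect and no enzyme for full effect; nearly all actives have a fitted effect of over 20% in size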
Target sequence (P00811 whole entry, looked up): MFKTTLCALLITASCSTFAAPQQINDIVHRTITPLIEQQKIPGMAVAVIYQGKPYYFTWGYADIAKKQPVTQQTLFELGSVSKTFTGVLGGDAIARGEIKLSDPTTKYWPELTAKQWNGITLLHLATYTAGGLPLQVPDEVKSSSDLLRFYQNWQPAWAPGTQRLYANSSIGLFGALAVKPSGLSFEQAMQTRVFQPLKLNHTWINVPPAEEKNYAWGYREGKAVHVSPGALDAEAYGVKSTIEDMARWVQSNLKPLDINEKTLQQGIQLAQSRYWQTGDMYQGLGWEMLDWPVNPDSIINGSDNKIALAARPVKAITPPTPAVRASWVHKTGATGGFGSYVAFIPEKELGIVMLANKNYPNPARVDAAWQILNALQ
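AmpC (5.3 nM in the dispensed reagent) in 20 mM phosphate pH 7.0 with 0.01% (detergent screen) or 0.0001% Triton X-100 was preincubated with compounds for 15 min at room temperature. Nitrocefin was then added from an 800 uM solution, and hydrolysis was followed at 480 nm.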
FMDV antiviral – antivirals against foot and mouth disease virus | FMDV antiviral cell-based qHTS | Potency, µM (highest dose often 57.9 µM), for the others: at the highest dose activity change, negative = inhibition, actives largely listed as inhibitors | 1.2% of 410,000 active; calls by dose curve; tested in HEK293T cells; note: read-out not given here; potency is the fitted concentration of half-maximal effect; nearly all actives have a fitted effect of over 45% in size
HCV inhibitor – inhibitors of hepatitis C virus infection; Huh7.5.1 HCVcc-Cre infection, luciferase reporter, 44 h; 3.4% of 340,000 active; Potency, µM (highest dose often 41.8 µM), for the others: at the top dose activity change, negative = inhibition, usual class: inhibitors; note: potency is the fitted concentration of half-maximal effect
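Cells seeded at 1,000/well and cultured 4 h, then compounds added followed by HCVcc-Cre virus (~0.5 moi). After 44 h further culture, luciferase substrate was added, plates held 15 min at room temperature, and luminescence read for 15 sec.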
HCMV antiviral – human cytomegalovirus inhibition | HFF cells, HCMV-luciferase reporter, 72 h; active compounds read low | 4.5% of 410,000 active | activity change, negative = inhibition, % at 57.5 µM; in the data active = activity change below about -60%; inconclusive = no clear call, values can overlap the other calls; inactive = above about -39%
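After 16 h attachment at 37C, HFF cells received test compound and HCMV-luciferase (1 PFU/cell); reporter luminescence read 72 h later, data normalized against buffer-only and known inhibitor Salinomycin.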
AmpC inh detg – blocks E. coli AmpC beta-lactamase in detergent assay. P00811. AmpC hydrolysis of nitrocefin, absorbance 480 nm, 0.01% Triton. Potency, µM (top dose mostly 114 µM), for inactives: at the top dose activity change, negative = inhibition, usual class: inhibitors. 0.041% of 370,000 active. AID 485294;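 note: potency is the fitted concentration of half-maximal effect; 0% = no-compound wells and -100% = no-enzyme wells; nearly all actives have a fitted effect of over 25% in size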
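20 mM phosphate pH 7.0 + 0.01% (detergent screen) or 0.0001% Triton X-100; 5.3 nM AmpC reagent; cpd preinc 15 min RT; nitrocefin (800 uM stock) to start; A480 q20 s × 4 min; Activity was normalised to no-enzyme and no-compound control wells.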
Active calls of the source: *; ? = inconclusive; / = no result given; [ ] = another dose, or the depositor's remark. Unless noted, calls come from the whole dose curve; as a rule, active = well fitted curve in the direction sought with a large enough effect; inconclusive = small, poorly fitted or top-dose-only effect, or another doubt; inactive = no such curve, though single readings can be large; an effect the other way counts as inactive or inconclusive. Unless noted, % is set by controls: 0 for no effect and ±100 for the full control effect.

SMILES | AmpC no deterg | FMDV antiviral | HCV inhibitor | HCMV antiviral | AmpC inh detg
CCC(=O)C1=C(c2ccc(C)cc2)N(C(=O)CC)n2c(nnc2C2CCCCC2)S1 | / | -15% | / | 12 | -4%
Cc1ccc2c(c1)/C(=C/c1ccc(F)cc1)C(=O)N2 | -20% | ? | 11µM* | -10 | -4%
CC(C)(C)c1cc(CCC(=O)Nc2ccncc2)cc(C(C)(C)C)c1O | / | -7% | ? | -63* | /
O=S(=O)(Nc1ccc2c(c1)OCO2)c1cccs1 | -24% | 55% | ? | 4 | -12%
Cc1cccc(NC(=O)CSc2nc(C)c(CC(=O)c3ccc(Br)cc3)c(C)c2C#N)c1C | -23% | 0% | 0% | -79* | -7%
COc1ccc(S(=O)(=O)N2CCCCC2)cc1NC(=O)CN(Cc1ccco1)Cc1ccco1 | -10% | ? | 10µM* | -70* | 8%
COc1ccc(CN2CCOc3ccc(CN4CCC(Oc5cccnc5)CC4)cc3C2)cc1C | / | -29% | / | / | /
CC(=O)NC1CCCN(O)C(=O)/C=C(\C)CCOC(=O)C(NC(C)=O)CCCN(O)C(=O)/C=C(\C)CCOC(=O)C(NC(C)=O)CCCN(O)C(=O)/C=C(\C)CCOC1=O (stereo not drawn) | 126% | 20µM* | -23% | / | -6%
Cc1nc(Nc2nc(-c3ccccc3)cc(=O)[nH]2)nc2ccccc12 | / | -13% | 8.9µM* | 52 | /
Cc1cccc(OCC(=O)NC(C)C(=O)N/N=C/c2c(OCc3ccccc3)ccc3ccccc23)c1 (stereo not drawn) | -7% | 9% | 7.9µM* | -74* | -10%
COc1ccc(NC(=O)NC[C@@H]2CC[C@@H](Cc3ccc(-c4ccccc4)cc3)O2)cc1 | -29% | -20% | 4.5µM* | -27 | /
COc1ccc(-n2nc3c(c2NC(=O)CCl)CSC3)cc1 | -15% | 32µM* | -32% | -29 | 4%
CN(Cc1c(F)cccc1Cl)C(=O)C1=CC=CN2CCS(=O)(=O)N=C12 | -15% | -5% | 20% | -5 | /
Cc1cc(NC(=O)c2cccc(S(=O)(=O)N3CCCC3)c2)no1 | -9% | 12% | 11% | 4 | 1%
CCC1(c2ccccc2)NC(=O)N(CC(=O)Nc2cc(S(=O)(=O)N3CCCCCC3)ccc2OC)C1=O (stereo not drawn) | -4% | -30% | 14µM* | -12 | 7%
Cc1ccc(-c2ccc(S(=O)(=O)N3CC(C)OC(C)C3)cc2)cc1 (stereo not drawn) | -11% | -13% | 13% | 9 | -8%
O=C(COc1ccccc1)Nc1ccc(S(=O)(=O)Nc2ccccn2)cc1 | -35% | 32% | -7% | 3 | 5%
Cc1cccc(/C=N/NC(=O)c2c(-c3ccccc3)noc2C)c1O | -23% | -26% | ? | -113* | 3%
O=C1CC(=O)Nc2cc(S(=O)(=O)Nc3cccc(Br)c3)ccc2N1 | / | -5% | / | -13 | -2%
COc1ccc(-c2cc(-c3cc(OC)ccc3O)[nH]n2)cc1 | -33% | 27% | -24% | 83 | ?
O=C(c1csnn1)N1CCC2(CC1)CCN(c1ncccn1)CC2 | / | -1% | / | / | /
COc1cc(CNCc2ccccn2)ccc1OCc1ccc(Cl)cc1Cl | 76% | ? | ? | -2 | 4%
CCC(=O)C1=C(c2ccc(OC)c(OC)c2)N(C(=O)CC)n2c(CC)nnc2S1 | / | ? | / | -63* | 1%
CC(=O)c1ccc(N2C(=O)C3C(C2=O)C(C(=O)c2ccc(Cl)cc2)N2CCCC32)cc1 (stereo not drawn) | -22% | ? | -17% | 27 | ?
CCOC(=O)N1CCN(c2cc(=O)n(-c3ccc(C)cc3)c(=O)[nH]2)CC1 | -1% | -19% | 4% | 31 | -1%
SMILES | AmpC no deterg | FMDV antiviral | HCV inhibitor | HCMV antiviral | AmpC inh detg
S=C(SCc1cc(Cl)cc2c1OCOC2)N1CCSCC1 | / | / | / | 52 | /
Cc1cccc(-c2cccc(NC(=O)C3CCCN(C(=O)c4cccnc4)C3)c2)c1 (stereo not drawn) | 184% | -18% | ? | ? | -7%
CCOc1ccccc1C(=O)N[C@H](C(=O)OCc1csc(CC(=O)Nc2ccc(C)cc2)n1)C(C)C | 3% | ? | 11µM* | 21 | /
CC[C@]12c3[nH]c4ccccc4c3CCN1C(=O)C(CC(=O)NCc1ccco1)C[C@@H]2C(=O)N1CCN(C(=O)C2CC2)CC1 (stereo partly drawn) | 191% | 1% | 0.79µM* | 34 | /
O=C(O)CCS(=O)(=O)c1nc(-c2cccs2)cc(C(F)(F)F)n1 | -8% | -26% | -4% | -13 | -6%
O=C(NNC(=O)c1ccccc1O)c1ccc(S(=O)(=O)Nc2ccccc2F)cc1 | -35% | 16% | 16µM* | -4 | -17%
Cc1cc(C)c2nc(NNC(=O)c3cc(-c4cccs4)nc4ccccc34)sc2c1 | -46% | ? | 10µM* | -21 | -6%
NS(=O)(=O)c1ccc(NC2=CC(=O)C(=O)c3ccccc32)cc1 | -40% | 25µM* | 16µM* | 50 | ?

Screening data from PubChem.
